Drawing on PubChem BioAssay (NCATS), this text covers Potency for 33 molecules.

Structures are written as SMILES. Inconclusive results are not listed. Where a call stands in place of a potency, no number is given. Calls of active or inactive are those of the source. Calls come from the whole dose curve; as a rule, active = well fitted inhibition curve with a large enough effect; inconclusive = small, poorly fitted or top-dose-only effect; inactive = no such curve, though single readings can be large or run the other way.
Potency is the fitted concentration of half-maximal effect.

The target in this test is Rap guanine nucleotide exchange factor 4 (Homo sapiens) (UniProt Q8WZA2). The test can be described thus: Confirmatory qHTS for antagonist of cAMP-regulated guanine nucleotide exchange factor 4 (EPAC2) (AID 1645885). Note: nearly all actives have a fitted effect of over 25% in size. As to conditions: EPAC2 Rap1B-BODIPY-GDP exchange fluorescence, biochemical; series mostly up to 12.7 µM.
Rap guanine nucleotide exchange factor 4 (Homo sapiens), sequence (Q8WZA2 whole entry, looked up): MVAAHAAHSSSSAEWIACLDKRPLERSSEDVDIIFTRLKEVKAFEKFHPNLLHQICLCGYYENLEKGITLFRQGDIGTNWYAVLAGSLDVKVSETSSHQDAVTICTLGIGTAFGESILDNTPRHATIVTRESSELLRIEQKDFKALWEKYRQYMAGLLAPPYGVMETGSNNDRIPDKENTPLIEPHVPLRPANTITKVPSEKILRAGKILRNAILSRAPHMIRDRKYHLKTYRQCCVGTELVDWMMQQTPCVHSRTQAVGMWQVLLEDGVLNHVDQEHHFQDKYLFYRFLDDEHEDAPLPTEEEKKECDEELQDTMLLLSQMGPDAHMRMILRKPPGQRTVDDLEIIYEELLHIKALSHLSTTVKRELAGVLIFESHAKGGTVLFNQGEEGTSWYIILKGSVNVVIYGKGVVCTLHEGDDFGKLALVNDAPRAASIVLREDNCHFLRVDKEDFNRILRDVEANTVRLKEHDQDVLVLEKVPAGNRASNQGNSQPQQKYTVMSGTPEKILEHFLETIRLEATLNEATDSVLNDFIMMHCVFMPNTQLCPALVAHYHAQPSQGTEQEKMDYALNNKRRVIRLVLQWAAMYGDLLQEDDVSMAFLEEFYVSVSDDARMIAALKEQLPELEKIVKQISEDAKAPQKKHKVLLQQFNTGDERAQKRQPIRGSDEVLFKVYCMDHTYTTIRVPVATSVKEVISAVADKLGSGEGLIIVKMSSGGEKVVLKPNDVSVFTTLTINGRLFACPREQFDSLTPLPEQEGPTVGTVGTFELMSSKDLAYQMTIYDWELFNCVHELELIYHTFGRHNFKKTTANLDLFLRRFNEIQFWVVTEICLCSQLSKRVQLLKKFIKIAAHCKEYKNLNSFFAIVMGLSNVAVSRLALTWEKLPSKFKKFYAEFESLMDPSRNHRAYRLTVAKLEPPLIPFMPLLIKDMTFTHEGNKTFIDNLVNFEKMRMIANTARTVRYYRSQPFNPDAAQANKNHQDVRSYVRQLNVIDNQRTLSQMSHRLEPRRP
Regarding `CCc1ccc(NC(=O)/C(C#N)=C/c2cc3ccc(C)cc3nc2N2CCOCC2)cc1`, the Potency result is “inactive”. Next, `COC(=O)c1cc2oc(C)cc2n1Cc1cc(C)ccc1C`: “inactive”; `O=C(N/N=C/c1cc(Cl)cc([N+](=O)[O-])c1O)NC12CC3CC(CC(C3)C1)C2`: “inactive”. `CC(C)(C)C1CCc2c(sc(NC(=O)CCC(=O)O)c2C(=O)Nc2ccccc2C(F)(F)F)C1` (stereo not drawn): the Potency entry was “inactive”. Next, `COc1ccc(OC)c(NC(=S)N2c3ccccc3CC2C)c1` (stereo not drawn): “inactive”; `COC(=O)c1ccc2nc(-c3ccccc3)c(Cc3cccc(F)c3)n2c1`: “inactive”; `CC(/C=C/c1ccc(N(C)C)cc1)=N\N=C1\NC(=O)CC(C(=O)Nc2ccccc2)S1` (stereo not drawn): “inactive”. Next, `COc1ccc(Cl)cc1NC(=O)CN(C)C(C)C(=O)NC(=O)NC1CCCCC1` (stereo not drawn): “inactive”; `CN1CCS/C1=C\C=C1/SC(=S)N(CC(=O)O)C1=O`: “inactive”. Next, `CCOc1ccc2c(ccc(/C=C/c3cc(C)c4cccnc4c3O)[n+]2C)c1`: 42.6 µM (active). On to `COc1ccc(-c2ncccc2OC(=O)C23CC4CC(CC(C4)C2)C3)cc1OC`, for which the Potency entry is “inactive”. Next, `O=c1oc2cc(O)ccc2cc1-c1nnc(Nc2ccccc2F)s1`: 3.38 µM (active); `COc1ccc(OC)c(/C=C2\SC(=S)N(Cc3cccnc3)C2=O)c1`: “inactive”. As to `Cc1ccc(S(=O)(=O)C2(C(=O)Nc3ccc(Br)cc3)CC2)cc1`, the Potency result was “inactive”. In the case of `Nc1c(C(=O)C2CC2)sc2nc(-c3cccs3)cc(C(F)(F)F)c12`, the Potency is 75.7 µM (active). Next, `CN(C)c1ccc(C2C=C(c3ccc(Cl)cc3OC(F)F)Nc3ncnn32)cc1` (stereo not drawn): “inactive”; `COC(=O)C1=CC(C(=O)c2cccs2)=NN(c2ccc(OC)cc2)C1C(=O)OC` (stereo not drawn): “inactive”; `O=C1/C(=C/C=C/c2ccccc2)Oc2c1ccc(O)c2CN1CCN(CCO)CC1`: “inactive”.

As for `Cc1cccc(C(C)C)c1-n1nnnc1-c1ccccc1`, the Potency is 3.01 µM (active). Next, `CNC(=O)N(C1=NCC(C)(C)S1)c1ccc(F)c(Cl)c1`: “inactive”; `COc1ccc(OC)c(/C=C/c2nc3ccccc3[nH]c2=O)c1`: 75.7 µM (active). Next, `O=S1(=O)NC(c2ccccc2)CC(CC2CCCCC2)O1` (stereo not drawn): “inactive”. Turning to `CCN1CCN(Cc2c(O)ccc3c2O/C(=C\C=C\c2ccccc2OC)C3=O)CC1`, the Potency result was “inactive”. Consider `Nc1ccccc1Oc1ccc2ccccc2c1`, for which the Potency result was “inactive”. On to `Cc1ccc(Nc2cc(C)nc3c(C)ccc([N+](=O)[O-])c23)cc1`, for which the Potency entry is “inactive”.

`CN(C)c1ccc(/C=C(\C#N)C(=O)c2ccccc2)cc1`: the Potency result was “inactive”. Next, `COC(=O)C1=CN(C(C)c2ccccc2)C=C(C(=O)OC)C1c1cc(OC)c(OC)c(OC)c1` (stereo not drawn): 26.9 µM (active). Next, `CN(C)c1ccc(/C=C/C(=O)c2cccc(Br)c2)cc1`: “inactive”; `COC(=O)c1cc(C(=O)c2ccc(Cl)cc2)n2c(=O)/c(=C\N(C)C)sc12`: “inactive”. Next, `Cc1ccc2nc(/C(C#N)=C\c3ccc(N4CCOCC4)o3)[nH]c2c1`: “inactive”; `COc1ccc(OC)c(/C=C/c2nc3ccccc3nc2C)c1`: “inactive”; `CCOC(=O)C1CCCN(c2c(C(=O)c3ccccc3)cnc3ccc(OC)cc23)C1` (stereo not drawn): “inactive”. Take `CC(NC(=O)/C(C#N)=C/c1ccc(N2CCOCC2)cc1)c1ccccc1` (stereo not drawn): the Potency entry is “inactive”.
